Here are results for 11 compounds from PubChem BioAssay (NCATS).

Inconclusive results are not listed. The source made the active and inactive calls. Unless noted, the rule behind the calls is not given here.

The nature of assay [1]: qHTS profiling of the MIPE4 collection as inhibitors of Plasmodium falciparum (3D7) proliferation (AID 743344).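 Note: scaled between DMSO vehicle wells and 0.29 µM artemisinin as full inhibition.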 To be noted: P. falciparum 3D7 in erythrocytes, SYBR Green DNA fluorescence, 72 h; at 28.5 µM unless noted. The method, boiled down: (§1)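 Parasite DNA was quantified by SYBR Green I fluorescence (ex 485, em 535 nm) after overnight lysis in saponin/Triton buffer at room temperature. Cultures at 0.3% parasitemia and 2.5% hematocrit were first exposed to compound for 72 h at 37 C; signals were normalised to artemisinin (0.29 uM) and vehicle wells.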

The nature of assay [2]: qHTS profiling of the MIPE4 collection as inhibitors of Plasmodium falciparum (DD2) proliferation (AID 743345). To be noted: P. falciparum Dd2 in erythrocytes, SYBR Green DNA, 72 h; at 28.5 µM unless noted. A digest of the protocol: as §1
A short description of assay [3]: qHTS profiling of the MIPE4 collection as inhibitors of Plasmodium falciparum (DD2) proliferation (Rep 2) (AID 743346). To be noted: P. falciparum Dd2 in erythrocytes, SYBR Green DNA, 72 h; at 28.5 µM unless noted. A digest of the protocol: as §1
A general note: Quantitative high-throughput screening tests each substance at several concentrations.

Assay [4] can be described thus: qHTS profiling of the MIPE4 collection as inhibitors of Plasmodium falciparum (HB3) proliferation (AID 743347).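 Note: plate controls were DMSO vehicle wells for no effect and artemisinin wells for full effect.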 To be noted: P. falciparum HB3 in erythrocytes, SYBR Green DNA, 72 h; at 28.5 µM unless noted. The method, boiled down:
as §1

A short description of assay [5]: High-throughput drug toxicity screening in the BPDCN cell line Gen2.2 (AID 1224824).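 Note: cells exposed to compounds for 48 h before reading.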 To be noted: Gen2.2 BPDCN cells; at 45.8 µM (top of the series) unless noted. The method, boiled down: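 Readout is ATP luminescence from Gen2.2 cells after two days of drug exposure in serum-containing medium at 37 °C. Values express percent activity, with vehicle defining full signal and 9.2 uM bortezomib defining zero.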

The nature of assay [6]: High-throughput drug toxicity screening in the BPDCN cell line Cal-1 (AID 1224825). To be noted: Cal-1 BPDCN cell viability, qHTS; at 45.8 µM (top of the series) unless noted. A digest of the protocol: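 CellTiter-Glo luminescence after 48 h compound exposure; percent activity scaled with DMSO as 100% and bortezomib (9.2 uM final) as 0%. Cal-1 cells seeded at 500/well in RPMI, 10% FBS, no phenol red.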

Assay [7] is described as follows: qHTS assay for measurement of the activity of small molecule inhibitors on Zika virus induced Caspase-3 activity in human iPSC derived neural progenitor cells (hNPCs) (AID 1224857; active = well fitted curve in the direction sought with a large enough effect; an effect the other way counts as inactive or inconclusive; note: % of control where 0% means no effect; nearly all actives have a fitted effect of over 65% in size). A digest of the protocol:
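Pretreat hNPCs with compound 1 h; infect ZIKV 2 FFU/cell; 6 h 37 C, 5% CO2; Caspase-Glo 3/7, 30 min RT; luminescence; normalize to no-virus and virus-only wells.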

Assay [8] in a line: qHTS assay for measurement of the activity of small molecule inhibitors on Zika virus induced Caspase-3 activity in human astrocytoma cells (AID 1224859; active = well fitted curve in the direction sought with a large enough effect; an effect the other way counts as inactive or inconclusive;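 note: plate controls were ZIKV-infected untreated cells for no effect and uninfected cells for full effect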). A digest of the protocol:
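Human SNB-19 astrocytoma cells in RPMI 1640 with 10% FBS receive compound one hour ahead of Zika virus at 2 FFU/cell. After 6 h infection, caspase-3/7 activity is detected by Caspase-Glo luminescence.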

Assay [9] is described as follows: qHTS Assay for Identifying Gametocytocidal Compounds (AID 743244; active = well fitted curve in the direction sought with a large enough effect; an effect the other way counts as inactive or inconclusive;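 note: % is set by controls: 0 for no effect and ±100 for the full control effect; actives lower the fluorescent signal which means gametocytes are killed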). To be noted: P. falciparum 3D7 stage III-V gametocytes, alamarBlue, 72 h; max response: stronger effect = lower value. The method, boiled down: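 Compounds are pinned into medium, gametocytes (stage III–V, 3D7, 20,000 cells/well) added, and plates held 72 h at 37 °C in 5% CO2. AlamarBlue follows for 24 h before fluorescence reading.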

As for `CN(C)Cc1c(C(=O)NCCOc2ccc(C(=O)NO)cc2)oc2ccccc12`, the parasite growth, % of DMSO control in assay [1] was 5.24%. Also, the parasite growth remaining, % of DMSO control (lower = more inhibition) in assay [2] stood at 7.04%. This compound had a parasite growth, % of control (lower = inhibition) in [3] of 7.09%. In addition, in assay [4], the growth, % of control was found to be 6.43%. The cell viability, % of control (lower = more cytotoxic) in assay [5] was found to be 38.7%. Also, the viability (% of control) in assay [6] came to 5.5%. Moreover, the Potency entry in assay [7] and in assay [8] was “inactive” in each case.

`CCN(CC)CCNC(=O)c1ccc2nc(-c3ccccc3)c(-c3ccc(CN4CCC(n5c(=O)[nH]c6ccccc65)CC4)cc3)nc2c1` returned a parasite growth, % of DMSO control in [1] of 4.56%. The compound further came in with a parasite growth remaining, % of DMSO control (lower = more inhibition) in [2] of 5.78%. The compound also showed a growth, % of control in assay [4] of 8.22%. For the same compound, the cell viability, % of control (lower = more cytotoxic) in [5] came out at 1.68%. Further, in assay [6], the viability (% of control) was 0.965%. Also, the Potency result in assay [7] and in assay [8] was “inactive” each time.

In assay [1], `O=C(Nc1nc2cccc(-c3ccc(CN4CCS(=O)(=O)CC4)cc3)n2n1)C1CC1` yielded a parasite growth, % of DMSO control of 64.7%. Besides, in assay [2], the parasite growth remaining, % of DMSO control (lower = more inhibition) is 97.6%. Moreover, the growth, % of control in assay [4] amounted to 73.9%. In addition, the cell viability, % of control (lower = more cytotoxic) in [5] was found to be 107%. Also, in [6], the viability (% of control) amounted to 9.42%. The Potency entry in assay [7] and in assay [8] was “inactive” throughout.

With `COc1cc(-c2nn(C3CCC(N4CCN(C(C)=O)CC4)CC3)c3ncnc(N)c23)ccc1NC(=O)c1cc2ccccc2n1C` (configuration not stated), in assay [1], the parasite growth, % of DMSO control turned out to be 5.39%. The parasite growth remaining, % of DMSO control (lower = more inhibition) in [2] is 12.1%. In assay [3], this compound yielded a parasite growth, % of control (lower = inhibition) of 20.7%. Further, the growth, % of control in assay [4] was found to be 7.32%. Further, the cell viability, % of control (lower = more cytotoxic) in assay [5] stood at 34.5%. Moreover, in assay [6], the viability (% of control) was found to be 9.55%. Further, the Potency result in assay [7] and in assay [8] was “inactive” each time.

`Cc1cc(Nc2nc(N[C@@H](C)c3ccc(F)cc3)c(C#N)cc2F)n[nH]1` came in with a parasite growth, % of DMSO control in assay [1] of 7.05%. The parasite growth remaining, % of DMSO control (lower = more inhibition) in assay [2] is 7.99%. The compound further yielded a parasite growth, % of control (lower = inhibition) in [3] of 9.75%. In assay [4], this compound displayed a growth, % of control of 6.34%. In assay [5], the cell viability, % of control (lower = more cytotoxic) worked out at 218%. The viability (% of control) in assay [6] was found to be 12.6%. Besides, the Potency result in [7] and in [8] was “inactive” in each case.

Turning to `CN(C)CC(C)(C)CNc1nn2c(-c3ccccc3)nnc2cc1C1CCC1`, in assay [1], the parasite growth, % of DMSO control amounted to 20%. This compound yielded a parasite growth remaining, % of DMSO control (lower = more inhibition) in assay [2] of 21.9%. In addition, the parasite growth, % of control (lower = inhibition) in assay [3] is 40.5%. In assay [4], the growth, % of control was found to be 48.8%. Moreover, the cell viability, % of control (lower = more cytotoxic) in [5] was 13.9%. Further, in [6], the viability (% of control) amounted to 3.65%. For the same compound, the Potency result in assay [7] and in [8] was “inactive” each time.

Turning to `CN[C@H]1CCc2cc(OC)c(OC)c(OC)c2-c2ccc(OC)c(=O)cc21`, the max response in [9] was -7.45% (inactive). The parasite growth, % of DMSO control in [1] came to 67.4%. The same compound gave a parasite growth remaining, % of DMSO control (lower = more inhibition) in assay [2] of 90.5%. Moreover, the parasite growth, % of control (lower = inhibition) in assay [3] worked out at 47.1%. Further, the cell viability, % of control (lower = more cytotoxic) in [5] was 24.2%. Further, in assay [6], the viability (% of control) turned out to be 11.6%. Besides, the Potency result in assay [7] is “inactive”.

`CC(C)(C)NC(=O)[C@H]1CN(Cc2cccnc2)CCN1C[C@@H](O)C[C@@H](Cc1ccccc1)C(=O)N[C@H]1c2ccccc2C[C@H]1O`: the parasite growth, % of DMSO control in assay [1] worked out at 19.6%. In assay [2], the parasite growth remaining, % of DMSO control (lower = more inhibition) came to 42.6%. Besides, the growth, % of control in [4] came out at 7.39%. Also, the cell viability, % of control (lower = more cytotoxic) in assay [5] stood at 129%. In addition, the viability (% of control) in assay [6] is 85.6%. In addition, the Potency entry in [7] and in assay [8] was “inactive” in each case.

In the case of `Nc1cccc(-c2cc3c(Oc4cccc(O)c4)ncnc3[nH]2)c1`, the parasite growth, % of DMSO control in assay [1] came to 33.1%. The same compound showed a parasite growth remaining, % of DMSO control (lower = more inhibition) in assay [2] of 86%. For the same compound, the growth, % of control in assay [4] was 43.2%. Moreover, the cell viability, % of control (lower = more cytotoxic) in assay [5] is 115%. For the same compound, the viability (% of control) in assay [6] stood at 9.2%. Besides, the Potency entry in assay [7] and in assay [8] was “inactive” each time.

As for `CN(C)c1nc(Cc2ccc(NC(=O)c3ccc4ccccc4c3)cc2)nc(Cl)c1CC(=O)O`, in assay [1], the parasite growth, % of DMSO control turned out to be 59.8%. For the same compound, the parasite growth remaining, % of DMSO control (lower = more inhibition) in assay [2] turned out to be 87.6%. In assay [4], this compound came in with a growth, % of control of 85.9%. The cell viability, % of control (lower = more cytotoxic) in [5] turned out to be 90.6%. For the same compound, the viability (% of control) in [6] was determined as 113%. The Potency result in [7] and in assay [8] was “inactive” throughout.

As for `CCc1c2c(nc3ccc(O)cc13)-c1cc3c(c(=O)n1C2)COC(=O)[C@]3(O)CC`, in [1], the parasite growth, % of DMSO control was found to be 13.6%. The same compound showed a parasite growth remaining, % of DMSO control (lower = more inhibition) in assay [2] of 12.1%. Moreover, in [3], the parasite growth, % of control (lower = inhibition) came out at 19.1%. The growth, % of control in assay [4] turned out to be 11.3%. Also, in assay [5], the cell viability, % of control (lower = more cytotoxic) amounted to 6.79%. Also, in assay [6], the viability (% of control) came out at 5.47%. Moreover, the Potency entry in assay [7] and in assay [8] was “inactive” throughout.
